The record followed here is PubChem BioAssay (Tox21).

Values joined by “and” are separate entries in the source; they are usually repeats but may differ in a detail not shown here. Identical values can stand only once. Results filed as inconclusive are left out. A call without a number means that no potency is given here. Active and inactive are the calls of the source. The call rests on the fitted dose curve; in most records, active means well fitted cell-killing curve with a large enough effect in the repeat runs; inconclusive means weak or mixed curves, or effect the other way; inactive means flat fitted curve, though single readings scatter.
Potency means the concentration at half of the fitted maximal effect.

A short description of the test: qHTS RealTime-Glo MT Cell Viability Assay in HepG2 cells - 0 hour (AID 1224889). Further: nearly all actives have a fitted effect of over 50% in size. The following applies: RealTime-Glo luminescence; series mostly up to 76.8 µM; activity change, negative = cytotoxicity: at the top concentration. From the text: U.S. Tox21 Program National Center for Advancing Translational Sciences [NCATS] NIH Chemical Genomics Center [NCGC] U.S. Environmental Protection Agency [EPA] National Institutes of Environmental Health Sciences [NIEHS] National Toxicology Program [NTP] U.S. Food and Drug Administration [FDA] Tox21 Assay Overview: Measure of cell viability is critical in the cell-base assay. Analysis of cell viability is necessary for the characterization of cell responses to cytotoxic drugs and environmental stress. A RealTime-Glo MT Cell Viability Assay to monitor cell viability in real time of continues cell culture during 40 hours of compound treatment was used to screen Tox21 10K library compounds in HepG2 cells. The RealTime-Glo MT Cell Viability Assay is a nonlytic, homogeneous, bioluminescent method to measure cell viability in real time using a simple, plate-based method. The assay involves adding NanoLuc luciferase and a cell-permeant prosubstrate to cells in culture. Viable cells reduce the proprietary prosubstrate to generate a substrate for NanoLuc luciferase. This substrate diffuses from cells into the surrounding culture medium, where it is rapidly used by the NanoLuc Enzyme to produce a luminescent signal. The signal correlates with the number of viable cells, making the assay well suited for cytotoxicity studies.
Tox21 Assay Protocol Summary: The mixture of HepG2 cell suspension and reagents were dispensed at 600cells/6 ul/well in 1536-well tissue culture treated black solid bottom plates using a Multidrop dispenser. After the assay plates were incubated at a 37 C/5% CO2 incubator for 5 hours, 23 nL of compounds dissolved in DMSO, positive and negative controls was transferred to the assay plate by a pintool work station. The plates were incubated at 37 C for 40 hours. The luminescence intensity were measured at 0h, 8h, 16h, 24h, 32h and 40h time points using ViewLux plate reader during compound treatment.
A general note: Quantitative high-throughput screening tests each substance at several concentrations.
In the case of `Cc1ccc([N+](=O)[O-])c(C)c1`, the Potency result was “inactive”.

Turning to `CCCN1C=CN(C)C1`, the Potency result is “inactive”. As for `CCC/C=C/C=O`, the Potency entry is “inactive”. The same measure, in the same setting: with `O=C(O)COCCN1CCN(C(c2ccccc2)c2ccc(Cl)cc2)CC1` (stereo not given) the entry was “inactive”; with `Cc1ccc(C(C)(C)C)c(O)c1`, “inactive”. As for `CCC(Cc1c(I)cc(I)c(N)c1I)C(=O)O` (stereo not given), the Potency entry was “inactive”. For `Nc1ccc(N)c(Cl)c1`, the Potency entry is “inactive”. `CC1(C)O[C@@H]2C[C@H]3[C@@H]4C[C@H](F)C5=CC(=O)C=C[C@]5(C)[C@@]4(F)[C@@H](O)C[C@]3(C)[C@]2(C(=O)CO)O1`: the Potency is 3.89 µM (active) and 9.52 µM (active). On to `CC(=O)O[C@]1(C(C)=O)CC[C@H]2[C@@H]3C=C(C)C4=CC(=O)CC[C@]4(C)[C@H]3CC[C@@]21C`, for which the Potency was 347 nM (active) and 952 nM (active). For `O=C(CCCN1CCC(O)(c2ccc(Cl)cc2)CC1)c1ccc(F)cc1`, the “activity change, negative = cytotoxicity” value was 7.41% [at 35.3 µM] (inactive).

Turning to `C=CN1CCCC1=O`, the Potency entry is “inactive”. On to `CC(C)[C@@H]1CC[C@@H](C)CC1=O`, for which the Potency result was “inactive”. In the case of `ClC/C=C/CCl`, the Potency result was “inactive”. The same measure, in the same setting: to `Cc1ccc(C(C)(C)C)cc1` belongs “inactive”; to `CCO[Si](CCCNC(N)=O)(OCC)OCC`, “inactive”; to `c1ccc2c(c1)ccc1ncccc12`, “inactive”. On to `NCCN`, for which the Potency entry is “inactive”. With `C/C=C/C(=O)N(CC)c1ccccc1C`, the Potency result was “inactive”. With `COCCOCCOCCO`, the Potency result was “inactive”.

For the compound `Nc1cc([N+](=O)[O-])ccc1C(=O)O`, the Potency entry is “inactive”. On to `CCCCCC1C(=O)CCC1CC(=O)OC` (stereo not given), for which the Potency result is “inactive”.

Regarding `CNC[C@H](O)c1ccc(O)c(O)c1`, the Potency result is “inactive”. `Cc1ccc(S(=O)(=O)NCl)cc1`: the “activity change, negative = cytotoxicity” value was -21.8% (inactive). As for `O=C(O)c1cc(=O)[nH]c(=O)[nH]1`, the Potency entry was “inactive”. Regarding `C=CC(=O)OCCCC`, the Potency result was “inactive”. `CC(=O)Nc1ccc2c(c1)Cc1cc(NC(C)=O)ccc1-2`: the Potency result was “inactive”. Consider `Cc1cccc(Nc2ccccc2C(=O)O)c1C`, for which the Potency entry is “inactive”. As to `CCCCCCCCCCCCCO`, the Potency result was “inactive”. As for `Brc1nc2ccccc2s1`, the Potency entry is “inactive”. In the case of `CC(C)=CCO`, the Potency entry is “inactive”. For `NCCOCCO`, the Potency entry is “inactive”. The same measure, in the same setting: with `COc1ccc(C(=O)c2ccccc2O)c(O)c1` the entry was “inactive”. Still for that read-out and setting: with `O=C(O)CCCCCCCCCCCC(=O)O` the entry was “inactive”; with `CC(C)(Oc1ccc(Cl)cc1)C(=O)O`, “inactive”; with `CCCCCC=O`, “inactive”. As to `Cc1ccc(/C(=C\CN2CCCC2)c2ccccn2)cc1`, the Potency result was “inactive”. With `Cc1ccc(S(=O)(=O)O)cc1C`, the Potency result is “inactive”. Consider `CC(=O)Oc1c(C)c(C)c2c(c1C)CC[C@@](C)(CCC[C@H](C)CCC[C@H](C)CCCC(C)C)O2`, for which the Potency result was “inactive”. In the case of `CC(C)(C)c1cccc(C(C)(C)C)c1O`, the Potency entry was “inactive”. Consider `CC(=O)OC(C)C`, for which the Potency entry was “inactive”.
